The list is not random: actives were taken first. Their share in the collection is about 3.7%.
GDH-TPI counter = counter-screen for M. tuberculosis FBA inhibitors: GDH-TPI coupled enzymes; GDH-TPI coupled enzyme counterscreen, NADH absorbance; AID 588335; 360,000 tested, 1.2% active; inhibition, % at 4.8 µM; in the data active means inhibition above about 30%;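 further: 0% = DMSO wells and 100% = wells lacking the enzyme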
Mtb FBA inh = inhibits M. tuberculosis FBA enzyme; P9WQA3; purified M. tuberculosis FBA, fluorescence read-out; inhibition, % at 1 µM; 360,000 tested, 2.3% active; in the data active means inhibition above about 27%;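 further: 0% = vehicle and 100% = reference inhibitor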
FadD28 binding = M. tuberculosis FadD28 bisubstrate binding inhibition | 360,000 tested, 0.22% active | FadD28 bisubstrate probe binding, fluorescence polarization | inhibition, % at 12.5 µM; in the data active means inhibition above about 8.5%, passing the limit was not always enough
Mtb UGM inh = blocks M. tuberculosis UGM enzyme; inhibition, % at 10 µM; 320,000 tested, 0.06% active; P9WIQ1; AID 504406; purified UGM, fluorescence polarization probe displacement; in the data active means inhibition above about 10%, passing the limit was not always enough
Target sequence (P9WIQ1 whole entry, looked up): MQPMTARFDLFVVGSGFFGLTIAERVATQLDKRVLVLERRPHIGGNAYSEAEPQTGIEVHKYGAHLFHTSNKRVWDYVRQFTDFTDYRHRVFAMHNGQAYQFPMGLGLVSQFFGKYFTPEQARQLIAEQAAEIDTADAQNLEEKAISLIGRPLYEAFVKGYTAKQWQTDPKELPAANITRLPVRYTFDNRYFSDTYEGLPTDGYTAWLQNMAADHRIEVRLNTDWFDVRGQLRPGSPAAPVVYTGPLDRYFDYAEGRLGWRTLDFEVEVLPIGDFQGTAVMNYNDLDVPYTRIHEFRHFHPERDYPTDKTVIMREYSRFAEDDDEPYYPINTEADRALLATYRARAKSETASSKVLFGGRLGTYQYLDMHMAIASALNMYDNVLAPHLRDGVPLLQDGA
Rv3671c protease = inhibits the M. tuberculosis serine protease Rv3671c; inhibition, % at 5.96 µM; 320,000 tested, 0.048% active; P9WHR9; AID 2606; in the data active means inhibition above about 38%;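 further: extracellular domain of Rv3671c used as enzyme; 0% = enzyme with DMSO and 100% = no enzyme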
Mtb betalactam = beta-lactam sensitization of Mtb H37Rv | M. tuberculosis H37Rv growth with meropenem, percent inhibition | inhibition, % at 25 µM | 330,000 tested, 0.27% active; call rule not given here;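 further: growth measured after seven days incubation then overnight dye step; 0% = bacteria only wells and 100% = bacteria with antibiotic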
* hit, by the source's call; / = no result shown; + = active, no number.

SMILES	GDH-TPI counter	Mtb FBA inh	FadD28 binding	Mtb UGM inh	Rv3671c protease	Mtb betalactam
Cc1ccc(/C=C(\C#N)c2nc3ccccc3[nH]2)s1	36.7*	1.4	-3.2	-2.6	-20.1	3.1
CCCn1c(C)cc(/C=C(\C#N)C(=O)O)c1C	31.1*	1.7	0.5	0.5	-3.5	3.3
Cc1cc(OCC(=O)NCC(O)c2ccccc2)c2c3c(c(=O)oc2c1)CCCC3 (configuration not stated)	6.8	12.3	-0.5	-1.8	-2.4	-1.1
O=C(/C=C/c1ccco1)NCc1ccc2c(c1)OCO2	6.1	-7.9	-3.6	-4.5	-6.3	2.8
Cc1ccc(C2C=C(c3ccccc3)Nc3nc(N4C(=O)CCC4=O)nn32)cc1 (configuration not stated)	8.8	22.0	0.7	/	/	/
Cc1ccc(S(=O)(=O)Nc2ccc(C(=O)N3CCN(c4ccccc4O)CC3)cc2)cc1[N+](=O)[O-]	9.8	5.5	-0.6	-0.6	4.6	1.0
Cc1ccc(S(=O)(=O)c2c(C)nn(C(C)(C)C)c2OC(=O)c2ccco2)cc1	2.9	189.2*	0.1	-1.0	2.1	4.4
C=CCn1c(N)c(C(=O)OCCC)c2nc3ccccc3nc21	17.4	174.7*	-1.9	0.1	-7.7	-5.5
O=C1/C(=C/C=C/c2ccco2)SC(=S)N1c1ccc(O)cc1	2.3	0.8	17.7*	-1.1	14.9	87.4
O=C1N=C(N2C=CC(=C3C=CNC=C3)C=C2)/C(=C/N=NC(=O)c2ccccc2O)S1	53.0*	-4.9	0.3	-0.5	1.4	0.3
COc1ccc2cc(C(=O)C3CCCN(C(=O)Cc4c(C)noc4C)C3)ccc2c1 (configuration not stated)	12.8	181.7*	-2.6	-0.8	6.1	-15.4
Cc1ccc(S(=O)(=O)N(C)CCCC(=O)N2CCCCC2)cc1	14.6	-0.5	0.3	2.7	-2.5	2.3
O=C(N/N=C/c1ccc(O)c([N+](=O)[O-])c1)c1ccncc1	22.5	-5.7	-0.5	-0.6	4.5	97.4
CC(C)OC(=O)/C(=C\C=C\c1ccccc1)NC(=O)c1ccccc1	45.6*	-0.9	1.2	0.7	5.2	-12.3
COc1ccc(C(=O)c2ccc([N+](=O)[O-])cc2)c(OC)c1OC	-5.3	3.1	-2.8	/	/	/
CC(C)(C)c1ccc(C(=O)N2CCC2(C)C(=O)NCc2cccc3ccccc23)cc1 (configuration not stated)	8.0	-1.7	0.8	/	/	/
O=C(CCCN1C(=O)/C(=C/c2ccco2)SC1=S)Nc1cccc(C(=O)O)c1	6.2	-1.3	17.9*	0.2	-0.2	2.3
Nc1nnc(-c2cccc([N+](=O)[O-])c2)s1	3.1	-3.5	0.2	2.4	-15.8	-2.2
CCOC(=O)c1cc2c(c(-c3cccc(C#Cc4ccc(OC)c(OC)c4)c3)n1)[C@@H](CCO)N(S(=O)C(C)(C)C)C2 (some centres not stated)	/	1.7	-0.6	/	/	/
O=C(N=c1ccn(-c2nc3ccccc3nc2NS(=O)(=O)c2ccc(Cl)cc2)cc1)c1ccccc1Cl	/	/	/	34.1*	1.4	-6.8
COc1ccc(-c2nc(CS(=O)CC(=O)NC(C)CCc3ccccc3)c(C)o2)cc1OC (configuration not stated)	-0.4	6.0	-4.1	-1.1	-13.1	7.0
CCc1cc2c3c(c(=O)oc2cc1O)CCCC3	12.7	+	-2.9	1.2	-0.2	-8.6
Nc1c(C(=O)NCc2ccco2)c2nc3ccccc3nc2n1Cc1ccccc1	8.4	112.4*	-4.5	1.7	-8.7	32.3
O=C(/C=C/c1ccc2c(c1)OCO2)c1ccc(O)cc1O	40.0*	-10.3	0.1	/	/	/
COCc1cc(C)n(CC(=O)Nc2ccc(Cl)cc2Cl)c(=O)c1C#N	30.6	121.6*	0.9	0.6	2.1	-2.5
Cc1ccc(/C=C/C(=O)OCC(=O)N(CC(C)C)c2c(N)n(Cc3ccccc3)c(=O)[nH]c2=O)o1	41.7*	-0.3	-0.6	-1.1	-9.8	-1.0
CC(C)CNc1ncnc2c1sc1nc(N3CCOCC3)c3c(c12)CC(C)(C)OC3	3.7	4.2	-3.3	0.1	-10.5	-4.4
O=C(CCC1CCCC1)N1CCN(C(=O)c2ccco2)CC1	9.2	134.7*	-4.3	1.8	0.6	-5.0
CCC(OCC(O)CN1CCCCC1)c1ccccc1 (configuration not stated)	9.6	0.3	-3.3	-3.3	-4.6	-6.4
C=CSc1sc(Cl)c(N(CC)CC)c1[N+](=O)[O-]	-1.3	-0.8	1.5	0.9	2.3	1.1

Screens deposited in PubChem BioAssay by several laboratories.
